Test results as given in the supplement of paper PMC7156485.
± gives the standard deviation of the averaged measurements.

Legend:
Conditions in all cases: concentration: 10 µM; 24 h
HCC1569 [1] = experiment: cell number relative to DMSO (% of DMSO); higher = more cells (less growth inhibition / toxicity)
Summary of the method: (§1)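 H1.0 nuclear intensity or cell number is stated as percent of the plate control, based on the median of replicates, and HCC1569 values were smoothed for positional effects. These came from HCC1569 and TDF cells treated with compounds at 10 µM for 24 h at 37 °C in triplicate, then fixed in 3.7% formaldehyde and stained with a rabbit anti-H1.0 antibody, an AlexaFluor 647 secondary and DAPI.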

TDF [2] = experiment: as above
Summary of the method: as §1

TDF [3] = experiment: H1.0 immunofluorescence intensity relative to DMSO (% of DMSO); higher = stronger H1.0 induction, active = 120 or more
Summary of the method: as §1

HCC1569 [4] = experiment: H1.0 immunofluorescence intensity relative to DMSO (% of DMSO); higher = stronger H1.0 induction, active = 140 or more
Summary of the method: as §1
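For H1.0 immunofluorescence intensity relative to DMSO in this document: TDF is a line of transformed human dermal fibroblasts of mesenchymal origin.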
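For cell number relative to DMSO in this document: TDF denotes transformed human dermal fibroblasts of mesenchymal origin.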

Structure (SMILES) | cell number (HCC1569 [1]) | cell number (TDF [2]) | H1.0 immunofluorescence intensity (TDF [3]) | H1.0 immunofluorescence intensity (HCC1569 [4])
Cl.c1ccc(C2CCCC2NC2=NCCCCCCCCCCC2)cc1 (configuration not stated) [MDL 12,330A hydrochloride] | 105 | 109 | 85.7 (inactive) | 88.1 (inactive)
COc1ccccc1Oc1c(NS(=O)(=O)c2ccc(C(C)(C)C)cc2)nc(-c2ncccn2)nc1OCCO [Bosentan] | 99.5 | 98.2 | 98.9 (inactive) | 107 (inactive)
CC(=O)C(C)=O [2,3-Butanedione] | 103 | 103 | 85.8 (inactive) | 92.3 (inactive)
N#CC(=Cc1ccc(O)c(O)c1)C(=O)NCCCNC(=O)C(C#N)=Cc1ccc(O)c(O)c1 [Tyrphostin AG 537] | 101 | 101 | 94 (inactive) | 99.6 (inactive)
C=CC1CN2CCC1CC2C(O)c1ccnc2ccc(OC)cc12.C=CC1CN2CCC1CC2C(O)c1ccnc2ccc(OC)cc12.O=S(=O)(O)O (configuration not stated) [Quinine sulfate] | 102 | 97.8 | 92.8 (inactive) | 100 (inactive)
C[N+](C)(C)C(Cc1c[nH]c(=S)[nH]1)C(=O)[O-] [L-Ergothioneine] | 107 | 102 | 101 (inactive) | 100 (inactive)
OC(CS)C(O)CS (configuration not stated) | 103 | 104 | 93.7 (inactive) | 102 (inactive)
C[C@@H](Oc1cc(-c2cnn(C3CCNCC3)c2)cnc1N)c1c(Cl)ccc(F)c1Cl | 59.6 | 36.3 | 161 (active) | 136 (inactive)
O=c1cc(-c2ccc(O)cc2)oc2cc(O)cc(O)c12 [Apigenin] | 93.5 ± 3 | 104 ± 3.7 | 89.2 (inactive) | 99.9 (inactive)
N=C(N)c1ccc(OCCCCCOc2ccc(C(=N)N)cc2)cc1.O=S([O-])OCCO.O=S([O-])OCCO [Pentamidine isethionate] | 93.1 | 90.6 | 103 (inactive) | 97.2 (inactive)
CCC=CCC(O)C=CC=CCC=CCC=CCCCC(=O)O (configuration not stated) | 105 | 102 | 98.8 (inactive) | 94.3 (inactive)
Cl.NCC1OC(C23CC4CC(CC(C4)C2)C3)Cc2c1ccc(O)c2O (configuration not stated) | 73.5 | 68.9 | 102 (inactive) | 129 (inactive)
CC=Cc1ccc(OC)cc1 [Anethole, trans-] | 96.1 | 81.4 | 107 (inactive) | 105 (inactive)
CCCCCC(O)CCCC(=O)[O-].[Na+] (configuration not stated) [5-hydroxydecanoic acid sodium] | 99.5 | 96 | 99.5 (inactive) | 114 (inactive)
O=C1NC(=O)c2c1c1c3ccccc3[nH]c1n1cncc21 [Isogranulatimide] | 87.7 | 96.4 | 90 (inactive) | 134 (inactive)
O=[NH+]C=C1C=CN(CN2C=CC(=C[NH+]=O)C=C2)C=C1.[Br-].[Br-] [1,1'-methylenebis(4-(nitrosomethyl)pyridinium) bromide] | 105 | 99 | 89.7 (inactive) | 93.7 (inactive)
Cc1ccccc1N1CCN(S(=O)(=O)CC23CCC(CC2NC(=O)C(N)CCS(C)(=O)=O)C3(C)C)CC1.Cl (configuration not stated) | 101 | 104 | 94.1 (inactive) | 99 (inactive)
NCCCS(=O)(=O)[O-].[Na+] [3-Amino-1-propanesulfonic acid sodium] | 94.4 | 99.3 | 93.2 (inactive) | 91.9 (inactive)
CCCCCCCCCCCCCCCCCC(=O)NCC(COP(=O)([O-])OCC[N+](C)(C)C)OCC (racemic) [rac-2-Ethoxy-3-octadecanamido-1-propylphosphocholine] | 39 | 54.4 | 183 (active) | 153 (active)
CC(C)(C)c1nc2c3cc[nH]c(=O)c3c3cc(F)ccc3c2[nH]1 [JAK Inhibitor I] | 99.8 | 99.5 | 90.3 (inactive) | 126 (inactive)
NC(CCC(=O)NC(CS)C(=O)NCC(=O)O)C(=O)O (configuration not stated) [Glutathione] | 101 | 96.1 | 91 (inactive) | 93 (inactive)
CN(C)CCC=C1c2ccccc2COc2ccc(CC(=O)O)cc21 [Olopatadine] | 102 | 106 | 90.3 (inactive) | 102 (inactive)
CC1(C)CNc2cc(NC(=O)c3cccnc3NCc3ccncc3)ccc21 [Motesanib] | 90 | 91.4 | 107 (inactive) | 106 (inactive)
